Shown are actives, neighbours in structure and some others; about 7.6% of the full set was active somewhere.
Giardia kill – kills Giardia lamblia; Giardia lamblia trophozoite viability; activity change, % at 7.66 µM, hits read low; hit rate 0.15% among 340,000; in the data active means activity change below about -80%; inconclusive means between about -30% and that limit;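 further: parasites exposed to compound for two days anaerobically before the ATP read; on the % scale 0 is the no-effect control and ±100 the full control effect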
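ATP-content bioluminescence gauges trophozoite survival. Cells (100/well) receive compound and incubate anaerobically for 48 hrs at 37 deg C; detection reagent follows for 15-30 min at room temperature.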
ELG1 repair inh – blocks ELG1-dependent DNA repair in HEK293T cells. HEK293T ELG1-luciferase reporter, luminescence, 16 h; DNA damage induced by 5-fluorouridine. Potency, µM (series often up to 46.1 µM), without a hit: at the highest dose activity change, negative = inhibition, most hits filed as inhibitors. hit rate 2.3% among 330,000. AID 504467; further: potency means the concentration at half of the fitted maximal effect; on the % scale 0 is the no-effect control and ±100 the full control effect; nearly all actives have a fitted effect of over 55% in size
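Overnight (16 hr) co-exposure of 2,000 cells/well to 5-fluorouridine and compound at 37 °C preceded detection. Luciferase was quantified via ONE-Glo luminescence; loss of signal denotes inhibition.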
VP16 counter – counter-screen for ROR gamma inhibitors: Gal4-VP16 reporter; Drosophila S2 Gal4-VP16 UAS-luciferase, luminescence, 20 h; Potency, µM (doses to about 53.6 µM), without a hit: at the highest dose activity, negative = inhibition, hits mostly inhibitors; hit rate 3.5% among 310,000; AID 2546;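 further: Gal4-VP16 expression switched on by copper sulfate through the metallothionein promoter; potency means the concentration at half of the fitted maximal effect; on the % scale 0 is the no-effect control and ±100 the full control effect; nearly all actives have a fitted effect of over 50% in size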
p53 reactivator – restores transcriptional activity of mutant p53 | H1299 p53-A138V BP100-luciferase reporter, luminescence, 24 h | Potency, µM (series often up to 92.2 µM), inactives show at the highest dose activity change, positive = activation, most hits filed as activators | hit rate 0.063% among 320,000 | AID 504706; further: potency means the concentration at half of the fitted maximal effect; % of control where 0% means no effect; nearly all actives have a fitted effect of over 45% in size
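H1299 (p53-null), stable ts p53-A138V + BP100-Luc; 1000 cells/well, Opti-MEM/10% FBS; cpd 4 pt, 1:5; 24 h, 37 deg C, 5% CO2; detection reagent 10 min RT; luminescence.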
RORg inh – ROR gamma (mouse) transcription inhibition | Potency, µM (highest dose often 53.6 µM), inactives show at the highest dose activity change, negative = inhibition, usual class: inhibitors | hit rate 5.4% among 310,000 | P51450 | Drosophila S2 Gal4-RORgamma UAS-luciferase reporter, 20 h; further: potency means the concentration at half of the fitted maximal effect; on the % scale 0 is the no-effect control and ±100 the full control effect; nearly all actives have a fitted effect of over 60% in size
Target sequence (P51450 whole entry, looked up, the tested form may be a part): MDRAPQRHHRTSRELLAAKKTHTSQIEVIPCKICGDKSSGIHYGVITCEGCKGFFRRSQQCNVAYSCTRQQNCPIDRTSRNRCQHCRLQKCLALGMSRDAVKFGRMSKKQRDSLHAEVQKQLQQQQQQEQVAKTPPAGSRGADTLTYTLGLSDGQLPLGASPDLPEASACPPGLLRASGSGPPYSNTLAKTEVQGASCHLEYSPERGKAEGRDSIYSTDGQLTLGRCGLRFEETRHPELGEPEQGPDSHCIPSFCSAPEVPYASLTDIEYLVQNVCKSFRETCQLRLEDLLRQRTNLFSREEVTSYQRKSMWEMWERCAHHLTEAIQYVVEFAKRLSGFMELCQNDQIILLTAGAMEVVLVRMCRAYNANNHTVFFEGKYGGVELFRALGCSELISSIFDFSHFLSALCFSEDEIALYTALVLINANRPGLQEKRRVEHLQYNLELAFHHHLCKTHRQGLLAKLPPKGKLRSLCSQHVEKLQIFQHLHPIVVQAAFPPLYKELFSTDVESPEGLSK
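In this cell-based reporter format, copper sulfate (700 uM final) drives Gal4–ROR gamma fusion expression from a metallothionein promoter in Drosophila Schneider cells; compounds preincubated 1 hr, reporter read after 20 hr at ambient temperature.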
BRCA1 expr up – activators of BRCA1 expression | MCF7-BRCA1-FFLuc reporter, luminescence, 48 h; response scale: scaled: vehicle 0%, 10 µM genistein 100% | Potency, µM (top dose mostly 46.1 µM), inactives show at the highest dose activation, usual class: activators | hit rate 1.1% among 380,000; further: potency means the concentration at half of the fitted maximal effect; nearly all actives have a fitted effect of over 80% in size
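48 h compound treatment of MCF7-BRCA1-FFLuc cells (phenol-red free MEM, 37 °C), then 15 min with luciferase substrate and luminescence imaging.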
* = called active by the depositor; ? = inconclusive; nt = no result given; [ ] = remark or other dose. Unless noted, the call rests on the fitted dose curve; in most records, active means well fitted curve in the direction sought with a large enough effect; inconclusive means small, poorly fitted or top-dose-only effect, or another doubt; inactive means no such curve, though single readings can be large; an effect the other way counts as inactive or inconclusive.

SMILES	Giardia kill	ELG1 repair inh	VP16 counter	p53 reactivator	RORg inh	BRCA1 expr up
COc1ccc(NS(=O)(=O)c2ccc3oc(SC(C)C(N)=O)nc3c2)cc1 (centres undefined)	10	-4%	?	-1%	?	-35%
Cc1nc(NC2CCCCC2)c2nc(-c3ccccc3)n(C(C)CN(C)C)c2n1 (centres undefined)	nt	nt	-1%	nt	10µM*	nt
CC1(C)c2[nH]c3ccccc3c2C[C@@H]2C(=O)N(Cc3ccc(F)cc3)C(=O)N21	11	nt	nt	nt	nt	-14%
O=C(Nc1ccc(F)cc1)C(Cc1ccccc1)n1cccc1 (centres undefined)	1	-6%	-6%	-2%	28%	-21%
CC(=O)Nc1ccc(CN2CCN(CCC(C)C)C(CCO)C2)cc1 (centres undefined)	7	14%	6%	-1%	-10%	10%
Cc1cc(NCCOCCO)n2ncc(-c3ccc(Cl)cc3)c2n1	-3	?	-7%	40µM*	-4%	24%
C/C(CCc1ccccc1)=N\NC(=O)C1C2CCCCC21 (centres undefined)	2	16%	-18%	10%	-21%	0%
CCN(CC)S(=O)(=O)c1cccc(-c2nnc(SCC(=O)NC)n2N)c1	7	21%	?	0%	-12%	6%
CC(NC1CCCCC1)C(=O)NN=C(c1ccccc1)c1ccccc1 (centres undefined)	16	0%	-13%	-1%	3%	-29%
COC(=O)C1=C(C)NC(c2c(O)ccc3ccccc23)C(C(=O)OC)=C1C (centres undefined)	-7	9%	1%	-7%	-3%	-14%
O=C(Nc1nc(=O)c2ccccc2s1)c1ccccc1	-8	?	6.3µM*	?	7.1µM*	-62%
CCn1ccnc1CN1CCc2c([nH]c3ccccc23)C1C1CCCCC1 (centres undefined)	2	-14%	?	0%	13µM*	-12%
Clc1ccc2nc(-c3ccccn3)c(Nc3ccc4c(c3)OCO4)n2c1	9	?	?	6%	7.9µM*	0%
CC(=O)c1cccc(NC(=S)NC(=O)c2ccccc2Cl)c1	10	24%	-86%	?	13µM*	2%
COc1ccc(N=c2cc(-c3ccc(OC)cc3)oc3ccccc23)cc1	2	23µM*	0%	1%	-11%	-21%
CCOC(=O)CN1NC2(CCC(C)CC2)NC1=S (centres undefined)	6	-5%	?	-1%	?	0%
S=C1NCN(Cc2ccco2)CN1CCc1ccccc1	2	-10%	11µM*	-1%	2.2µM*	10%
Cc1ccc(C(=O)CC(=O)c2ccc(C)cc2O)cc1	2	?	?	?	8.9µM*	51%
CCOC(=O)N1CCN(Cc2nc(-c3cccs3)no2)CC1	16	?	3%	10%	66%	77%
COc1cc(/C=C/[N+](=O)[O-])ccc1OCc1cccc(C(=O)O)c1	2	?	-21%[10 µM]	-12%	7.1µM*	-86%
COc1ccc(NC(=O)Cn2nnc(C(=O)Nc3ccc(F)c(Cl)c3)c2N)cc1OC	-4	6%	-10%	2%	-27%	-20%
C/C(=N\OCC(=O)NCC(F)(F)F)c1cc2ccccc2o1	-10	?	-12%	?	20%	13µM*
COc1ccc(C2CC(C(F)(F)F)n3nc(C(=O)NCc4cn(C)nc4C)c(Cl)c3N2)cc1 (centres undefined)	-8	23µM*	-11%	-8%	34%	-45%
COc1ccc(CN(CC(=O)NCc2ccco2)C(=O)CCC(=O)Nc2nccs2)cc1	-3	-17%	0%	-13%	?	9%

Screening results (PubChem BioAssay)
